# This is a sample that favours compounds with a hit; in the whole collection about 12% have one here.
# Sm TGR block: qHTS Assay for the Inhibitors of Schistosoma Mansoni Peroxiredoxins; Schistosoma mansoni thioredoxin glutathione reductase (TGR), Q962Y6; purified TGR, DTNB reduction, TNB absorbance 405 nm; Potency, µM (top dose mostly 114 µM), hits mostly inhibitors; actives 3% (n = 360,000); also: nearly all actives have a fitted effect of over 60% in size
#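 TGR 20 nM + NADPH 100 uM (dispensed conc.), cpd preinc 15 min RT; start with NADPH (500 uM addition) then DTNB (15 mM addition). Kinetic TNB absorbance, 405 nm filter. Four-parameter Hill fit across titration.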
# AmpC inh no detg: qHTS Inhibitors of AmpC Beta-Lactamase (assay without detergent); P00811; AmpC nitrocefin hydrolysis, absorbance 480 nm, 0.0001% Triton; Potency, µM (highest dose often 57.1 µM), hits mostly inhibitors; actives 0.52% (n = 330,000); also: nearly all actives have a fitted effect of over 20% in size
# Target sequence (P00811 whole entry, looked up): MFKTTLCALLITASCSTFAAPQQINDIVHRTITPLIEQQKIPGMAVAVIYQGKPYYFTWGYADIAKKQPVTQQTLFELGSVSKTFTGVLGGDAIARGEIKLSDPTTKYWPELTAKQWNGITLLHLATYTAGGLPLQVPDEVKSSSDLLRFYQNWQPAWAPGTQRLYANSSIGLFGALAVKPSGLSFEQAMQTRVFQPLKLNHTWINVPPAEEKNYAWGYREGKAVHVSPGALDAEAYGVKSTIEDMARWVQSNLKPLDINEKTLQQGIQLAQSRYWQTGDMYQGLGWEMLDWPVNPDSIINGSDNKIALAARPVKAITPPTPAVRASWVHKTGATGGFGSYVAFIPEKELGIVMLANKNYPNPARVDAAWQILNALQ
#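 AmpC (5.3 nM in the dispensed reagent) in 20 mM phosphate pH 7.0 with 0.01% (detergent screen) or 0.0001% Triton X-100 was preincubated with compounds for 15 min at room temperature. Nitrocefin was then added from an 800 uM solution, and hydrolysis was followed at 480 nm.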
# SARS PLP yeast: qHTS of Yeast-based Assay for SARS-CoV PLP; actives 0.19% (n = 330,000); Potency, µM (series often up to 32.9 µM), most hits filed as activators; S. cerevisiae expressing SARS-CoV PLpro, growth rescue; calls by dose curve; also: nearly all actives have a fitted effect of over 55% in size
# AmpC inh detg: qHTS Inhibitors of AmpC Beta-Lactamase (assay with detergent). AmpC hydrolysis of nitrocefin, absorbance 480 nm, 0.01% Triton. AID 485294, 2010. actives 0.041% (n = 370,000). Potency, µM (doses to about 114 µM), most hits filed as inhibitors; also: nearly all actives have a fitted effect of over 25% in size
#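 AmpC (5.3 nM in the dispensed reagent) in 20 mM phosphate pH 7.0 with 0.01% (detergent screen) or 0.0001% Triton X-100 was preincubated with compounds for 15 min at room temperature. Nitrocefin was then added from an 800 uM solution, and hydrolysis was followed at 480 nm.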
# Pf growth 48h: Primary qHTS for delayed death inhibitors of the malarial parasite plastid, 48 hour incubation. P. falciparum luciferase growth in erythrocytes, 48 h. Potency, µM (series often up to 28.7 µM), most hits filed as inhibitors. actives 5.9% (n = 310,000)
#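 Growth was read as firefly luciferase luminescence after a 48 h, 37 C, 5% CO2 exposure of compounds to reporter-bearing P. falciparum cultures (0.1% parasitemia, 2% hematocrit final) in Albumax-supplemented RPMI 1640.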
# Pf growth 96h: Primary qHTS for delayed death inhibitors of the malarial parasite plastid, 96 hour incubation; actives 6.9% (n = 320,000); P. falciparum luciferase reporter growth, 96 h; Potency, µM (top dose mostly 28.7 µM), usual class: inhibitors
#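 96 h incubation, 37 C, 5% CO2, of luciferase-reporter P. falciparum-infected RBCs (2% hematocrit, 0.05% parasitemia final) with test compounds; endpoint luminescence.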
# A number is an active result; i = inactive; ? = inconclusive; nt = not tested or not shown; [ ] = dose if it differs, or a comment. Unless noted, calls follow the shape of the dose curve; as a rule, active = well fitted curve in the direction sought with a large enough effect; inconclusive = small, poorly fitted or top-dose-only effect, or another doubt; inactive = no such curve, though single readings can be large; an effect the other way counts as inactive or inconclusive.
SMILES,Sm TGR block,AmpC inh no detg,SARS PLP yeast,AmpC inh detg,Pf growth 48h,Pf growth 96h
Nc1c(C(O)(C(F)(F)F)C(F)(F)F)ccc2ccccc12,40µM,i,i,i,?,nt
COc1ccc(NC(=O)Cn2c(SCc3cccc(Cl)c3)nc3ccncc32)c(OC)c1OC,i,nt,nt,i,nt,nt
CN(Cc1cccnc1)Cc1c(C(=O)N2CCc3ccccc3C2)nc2ccc(Cl)cn12,32µM,i,i,i,?,i
O=C(/C=C/c1ccc(F)cc1)Nc1ccc(S(=O)(=O)N2CCOCC2)cc1,i,i,i,i,10µM,?
CCN1CCN(c2cc(C)c3cc(NC(=S)NCCCN4CCc5ccccc5C4)ccc3n2)CC1,?,i,i,i,7.38µM,?
O=C(Nc1ccc(F)cc1)c1ccc(S(=O)(=O)NCC2CCCO2)cc1 (stereo not drawn),i,i,i,?,?,i
CCCC(=O)Nc1nc2c(s1)CC(C(C)(C)C)CC2 (stereo not drawn),i,nt,nt,i,nt,nt
COc1cc(-c2nnc3n2CCCCC3)cc(OC)c1OC,i,i,i,i,i,i
Cc1[nH]c2ccccc2c1/C=C/C(=O)c1ccncc1,i,i,i,i,?,?
Cc1ccc(NC(=O)Cc2ccc(Cl)cc2)cc1S(=O)(=O)N1CCCCCC1,i,i,i[6.58 µM],i,13.1µM,?
Cc1ccc(C)c(NC(=O)N2CCN(C(=O)c3nsc4ccccc34)CC2)c1,i,nt,nt,i,nt,nt
O=C(NCc1ccco1)/C(=C\c1cccs1)NC(=O)c1ccco1,i,i,i,i,i,4.1µM
CCC(C)(C)n1nnnc1C(c1cc2cc(OC)c(OC)cc2[nH]c1=O)N1CCc2ccccc21 (stereo not drawn),i,i,i,i,1µM,?
CCCCCCCNC(=O)C1(CC2CC(c3ccccc3)=NO2)CCN(C(=O)OC(C)(C)C)CC1 (stereo not drawn),i,i,i,i,2.94µM,6.57µM
CC(=O)c1cccc(NC(=O)C(C)OC(=O)c2ccc(-n3cnnn3)cc2)c1 (stereo not drawn),i,i,i,i,10µM,12µM
C=CCNC(=O)CSc1ncc2c(n1)-c1c(csc1SC)CC2,i,i,i,i,i,i
CCOC(=O)c1ccccc1NC(=O)CN(c1ccccc1)S(=O)(=O)N(C)C,i,i,i,i,3.3µM,nt
CCCc1cc(C(=O)Nc2c(C)n(C)n(-c3ccccc3)c2=O)no1,i,i,i,i,nt,9.3µM
CCOC(=O)c1sc2nc(C)nc(Nc3ccc(OC)cc3)c2c1C,i,i,i,i,i,i
O[C@@H]1[C@@H](O)C=C2CCN3Cc4cc5c(cc4[C@H]1C23)OCO5 (stereo partly drawn),i,i,nt,?,0.33µM,0.29µM
COc1ccc(S(=O)(=O)N2CCOCC2)cc1NC(=O)CN1CCCc2ccccc21,nt,i,i,nt,nt,nt
COc1ccc(N2CC(NC(=O)c3c(F)cccc3Cl)CC2=O)cc1OC (stereo not drawn),i,nt,nt,i,nt,nt
CCN(CC)c1ccc(NC(=O)CSc2nc3ccccc3c(=O)n2-c2cc(S(=O)(=O)N(C)C)ccc2C)cc1,i,i,i,i,8.3µM,?
Cc1cccn2c(=O)c3cc(C(=O)NC4CCCCCC4)sc3nc12,35µM,i,i,i,?,?
Cc1cc(C)nc(N/N=C2/CCSc3ccc(F)cc32)n1,i,i,i,i,?,10µM
Cc1ccc(NC(=O)CNc2cccc(S(=O)(=O)N3CCOCC3)c2)cc1F,i,i,i,i,10µM,6.6µM
O=C(Cc1ccc(S(=O)(=O)N2CCOCC2)s1)N1CCN(c2cccc(C(F)(F)F)c2)CC1,i,i,i,i,?,10µM
COc1ccc(CCNC(=O)Cn2c([N+](=O)[O-])cnc2C)cc1OC,i,i,i,i,i,i
O=C(Cn1nc(CNc2ccc(Cl)cc2)[n+]2c1CCCCC2)c1ccccc1,i,i,i,i,0.93µM,?
N#Cc1ccc(C23CC4(C2)[C@H](CN(Cc2ccc(C(F)(F)F)cc2)[C@@H]4c2ccccc2)C3c2ccc(Cl)nc2)cc1 (stereo partly drawn),i,i,i,i,12µM,13µM

# Compound activity deposited in PubChem BioAssay by National Center for Advancing Translational Sciences (NCATS).
